Source: PubChem
M1 ag parental: counter-screen for M1 agonists: effect in parental CHO-K1 cells | Fluo-8 calcium fluorescence; scaled to maximal ATP response, vehicle zero | activation, % at 3 µM | 360,000 compounds, 0.48% hits | AID 602248, 2012; in the data active = activation above about 15%;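 note: untransfected CHO-K1 host cells lacking M1 receptor as counterscreen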
CHO-K1 Ca antag: nonselective inhibitor or artifact in parental CHO-K1 cells; 360,000 compounds, 0.6% hits; ATP-induced calcium, Fluo-8 fluorescence; inhibition, % at 3 µM;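 active = inhibition above a per-plate cutoff, the plate's mean sample inhibition plus 3 SD, cut at about 24% in these data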;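 note: 0% = DMSO plus EC80 ATP and 100% = DMSO alone without ATP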
CHRM1 PAM: human M1 muscarinic receptor positive allosteric modulators, primary screen, CHO-K1 cells, Fluo-8 calcium fluorescence, 1536-well; activation, % at 3 µM; Muscarinic acetylcholine receptor M1 (Homo sapiens), P11229; 360,000 compounds, 0.088% hits; CHO-K1 hM1, ACh EC20; 0% = ACh EC20, 100% = maximal ACh; in the data active = activation above about 19%, passing the limit was not always enough
Target sequence (P11229 whole entry, looked up): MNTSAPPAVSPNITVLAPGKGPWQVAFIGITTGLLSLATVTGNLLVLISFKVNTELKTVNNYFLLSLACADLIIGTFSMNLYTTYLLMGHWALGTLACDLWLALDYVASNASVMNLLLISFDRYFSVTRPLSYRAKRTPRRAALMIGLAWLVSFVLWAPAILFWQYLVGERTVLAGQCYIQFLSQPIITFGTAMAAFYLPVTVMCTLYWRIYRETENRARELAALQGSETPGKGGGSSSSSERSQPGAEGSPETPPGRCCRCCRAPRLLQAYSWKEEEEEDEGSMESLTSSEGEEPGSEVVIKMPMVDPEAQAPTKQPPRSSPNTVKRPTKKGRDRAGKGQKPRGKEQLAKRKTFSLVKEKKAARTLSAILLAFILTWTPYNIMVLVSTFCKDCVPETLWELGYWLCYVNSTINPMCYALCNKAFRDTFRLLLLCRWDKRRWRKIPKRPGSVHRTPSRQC
M1 ag: human M1 muscarinic receptor agonists, primary screen, Fluo-8 calcium fluorescence, CHO-K1 cells, HTS | Muscarinic acetylcholine receptor M1 (Homo sapiens), P11229 | CHO-K1 hM1, agonist mode; 0% DMSO, 100% acetylcholine EC100 | activation, % at 3 µM | 360,000 compounds, 0.33% hits | AID 588814, 2011;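 active = activation above the run's mean compound activation plus 3 SD, cut at about 16% in these data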;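 note: peak over basal fluorescence ratio within a 140 s kinetic read after compound addition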
M1 PAM parental: nonselective calcium activators in parental CHO-K1 cells, primary screen, counter-screen for M1 PAM project, cell-based, Fluo-8 calcium fluorescence, full deck, 1536-well | activation, % at 3 µM | 360,000 compounds, 0.02% hits | ATP EC20; 0% at ATP EC20, 100% at ATP max | AID 602247, 2012;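 active = activation above the run cutoff, the mean activation of all test compounds plus 3 SD, cut at about 40% in these data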;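 note: peak over basal fluorescence ratio in a 140 s read after ATP addition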
CHRM1 antagonist: human M1 muscarinic receptor antagonists, primary screen, CHO-K1 cells, Fluo-8 calcium fluorescence, 1536-well. Muscarinic acetylcholine receptor M1 (Homo sapiens), P11229. CHO-K1 hM1, ACh EC80 antagonist. 360,000 compounds, 1.3% hits. inhibition, % at 3 µM;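 active = percent inhibition above its own plate's cutoff, namely the mean of that plate's compound wells plus 3 SD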;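 note: peak over basal fluorescence ratio during 140 s after agonist addition; 0% = ACh EC80 plus DMSO and 100% = DMSO alone without agonist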
* marks the source's active call; other numbers are inactive results; nt = no result given. Most compounds without a hit are left out; they make up all but 2.3% or so of the library.

SMILES	M1 ag parental	CHO-K1 Ca antag	CHRM1 PAM	M1 ag	M1 PAM parental	CHRM1 antagonist
CCCNC(=O)c1cc(C2CCCCN2C(=O)OCC(C)C)on1 (stereo not given)	0	5	-20	-9	-12	42*
Cc1onc(-c2ccccc2)c1C(=O)NNC(=O)c1ccccc1O	1	-10	4	-3	9	-6
CCOC(=O)C1CCCN(CC(=O)c2ccc(F)cc2)C1 (stereo not given)	6	1	-20	65*	-1	57*
Cc1ccc(S(=O)(=O)N2C[C@@H]3CCCC[C@@H]3[C@@H](C)[C@H]2c2cn(Cc3ccccc3)c3ncccc23)cc1	-1	-17	29*	4	9	-2
Cc1cccc(C)c1C(OCCN(C)C)C1CCCCC1 (stereo not given)	1	8	-26	-8	3	99*
OCCN1CCN(CCCN2c3ccccc3CCc3ccccc32)CC1	2	-13	-19	-6	21	13
CCOc1ccc(C(C(=O)NCC2CCCO2)N(C(=O)c2snc(C(N)=O)c2N)c2ccccc2F)cc1 (stereo not given)	2	40*	-6	5	5	18
COc1cccc(CN2CCN(C(=O)c3ccc(-c4ccccc4)cc3)CC2)c1OC	16*	10	8	-9	10	-3
CS(=O)CSc1nc2c(cc1C#N)CCCC2 (stereo not given)	0	-4	-36	-12	-1	95*
C[C@@H](NC(=O)c1nc[nH]c1C(=O)OCc1ccccc1)c1ccccc1	0	4	-9	-5	-12	12
O=C(Nc1ccc(C(=O)NCCCN2CCCCC2)cc1)C1=CSCCO1	6	2	-6	-1	-11	17
Cc1ccccc1CNC(=O)C(C)Sc1ccccc1 (stereo not given)	0	2	4	-9	-1	-9
COc1ccc(NC(=O)/C(C#N)=C/c2ccc(Br)o2)cc1	0	-10	7	-1	7	-10
Cc1ccc2c(c1)/C(=N/OS(=O)(=O)c1ccccc1)CCS2	0	-10	6	-3	19	0
O=C(/C=C/c1cccs1)Nc1cccc(NC(=O)/C=C/c2cccs2)n1	6	14	-22	-3	6	47*
COc1ccc(OC)c(NC(=O)C2CCN(S(=O)(=O)c3ccc4c(c3)CC(C)N4C(C)=O)CC2)c1 (stereo not given)	2	-1	-6	-3	-17	6
COc1ccc([C@@H]2C[C@H]3[C@@H](CN2S(=O)(=O)c2ccccc2)C(=O)C[C@@H](c2ccc(OC)cc2)N3S(=O)(=O)c2ccccc2)cc1	0	28*	0	-5	-7	1
Cc1c(N=C(N)/N=C(\N)Nc2ccccc2)c(=O)n(-c2ccccc2)n1C	0	-2	-27	-12	-7	67*
O=C1CCCN1c1ccc([N+](=O)[O-])cc1	0	29*	6	0	-12	-8
O=C(CSc1ccc(-c2ccccn2)nn1)NCc1ccccc1	4	0	-5	-4	7	37*
O=C(CN1CCN(C(c2ccccc2)c2ccccc2)CC1)NC(=O)NCc1ccco1	-1	27*	-11	-4	-9	30*
COc1ccc(S(=O)(=O)N2CCCCCC2)cc1C(=O)N1CCN(c2ccccc2O)CC1	1	-12	5	-2	25	-10
CCN(CC)c1ccc2nc3ccccc3[n+](CC)c2c1	0	-12	-30	-10	16	69*
COc1cn(-c2ccccc2)nc1C(=O)NCc1ccc(C)cc1	-1	-7	8	-5	16	-16
Cc1c(NC(=O)c2ccc(S(=O)(=O)N3CC(C)OC(C)C3)cc2)c(=O)n(-c2ccccc2)n1C (stereo not given)	12	32*	12	-12	-8	-6
SMILES	M1 ag parental	CHO-K1 Ca antag	CHRM1 PAM	M1 ag	M1 PAM parental	CHRM1 antagonist
O=C(NCCc1ccccc1)C(=O)NC1CCCCC1	0	-15	4	-3	-5	-31
Fc1ccc(-n2nnc(-c3cccnc3)n2)cc1	1	-12	18	-1	17	-24
Cn1c(NCc2ccccc2O)nc2ccccc21	0	6	1	-5	4	-2
CCN(c1cccc(C)c1)C(C(=O)Nc1ccc(OC)cc1)c1cc2c(cc1[N+](=O)[O-])OCO2 (stereo not given)	1	-17	7	-6	24	-4
CCOc1ccc(-c2c(C(=O)N/N=C/c3ccco3)nnn2-c2nonc2N)cc1	5	-7	-5	18*	-17	2
COc1cccc(CC(=O)OCC(=O)N(C)CC(=O)Nc2ccc(F)cc2)c1	0	12	10	0	-8	-6
O=C(NCc1ccco1)c1ccc2c(c1)N(Cc1ccccc1)C(=O)CS2	1	-22	-28	-13	-7	24
COc1cccc(CN(C)C(=O)c2ccc(NC(=O)CC3SC(N4CCCC4)=NC3=O)cc2)c1OC (stereo not given)	0	-3	-2	-3	5	6
Fc1ccc(-c2nnc(-c3ccc4ccccc4c3)o2)cc1	0	-11	12	-3	6	-18
COCCC1CCCCN1C(=O)c1cc(COc2ccc(-n3cncn3)cc2)on1 (stereo not given)	15	25*	-4	6	-17	31*
CN1CCC(=C(c2ccccc2)c2ccc(Br)cc2)CC1	22*	-6	-14	11	23	54*
CCCNC(=O)c1nnsc1S(=O)(=O)c1ccc(Cl)cc1	0	0	-20	-6	7	96*
C#CCOCCOCCOCCNc1nc(N2CCN(C(=O)Cn3cc(CC(C)O)nn3)CC2)nc(N2CCN(C(=O)[C@H](CCCCN)n3cc(CC(C)O)nn3)CC2)n1 (stereo not given in full)	5	-5	11	-4	16	-4
S=C1NC2=C(CCCC2=C2SCCS2)C(c2ccccc2)N1 (stereo not given)	5	25*	-19	-3	-10	19
COc1ccc(CN(Cc2ccccn2)S(=O)(=O)c2ccc(-n3cnnn3)c(OC)c2)cc1	4	-21	-8	-7	1	-21
CC(C)(C)NC(=O)C1(C)CCC(=O)N1CC(F)(F)F (stereo not given)	0	24*	3	3	0	8
Cc1cc(C)c2c(CN3CCN(Cc4ccc5c(c4)OCO5)CC3)cc(=O)oc2c1	1	-10	-27	-7	18	33*
